The results in this text go back to a collection of fitness landscapes (doi:10.1126/science.1257360).

To fix the notation:
B1: PhoQ; a variant is named by its letters at X, in order, P23837 (parent)
chain: MKKLLRLFFPLSLRVRFLLATAAVVLVLSLAYGMVALIGYSVSFDKTTFRLLRGESNLFYTLAKWENNKLHVELPENIDKQSPTMTLIYDENGQLLWAQRDVPWLMKMIQPDWLKSNGFHEIEADVNDTSLLLSGDHSIQQQLQEVREDDDDAEMTHSVAVNVYPATSRMPKLTIVVVDTIPVELKSSYMVWSWFIYVLSANLLLVIPLLWVAAWWSLRPIEALAKEVRELEEHNRELLNPATTRELTSLVRNLNRLLKSERERYDKYRTTLTDLTHSLKTPLXXLQXXLRSLRSEKMSVSDAEPVMLEQISRISQQIGYYLHRASMRGGTLLSRELHPVAPLLDNLTSALNKVYQRKGVNISLDISPEISFVGEQNDFVEVMGNVLDNACKYCLEFVEISARQTDEHLYIVVEDDGPGIPLSKREVIFDRGQRVDTLRPGQGVGLAVAREITEQYEGKIVAGESMLGGARMEVIFGRQHSAPKDE

The full ranking holds about 140,000 sequences; the median of “enrichment ratio after two sorts for PhoP signalling” is about 0, and the highest 2% start at about 11. For the sample, the highest values were picked, then their nearest neighbours and some sequences at random.

Variants of B1 are the subject of the test. In words: enrichment ratio after two sorts for PhoP signalling (ratio (wild type AVST 3.29)); higher = more functional. The following applies: with PhoP (E. coli).
As for EAAP, the enrichment ratio is ≤ 0.25.

For the variant LSEF, the enrichment ratio is ≤ 0.25.

On to DGFG, for which the enrichment ratio is ≤ 0.25.

For the variant EQRH, the enrichment ratio was ≤ 0.25.

On to KHEV, for which the enrichment ratio was ≤ 0.25.

INFP: the enrichment ratio was ≤ 0.25.

For TDLE, the enrichment ratio is ≤ 0.25.

For the variant NRFY, the enrichment ratio is ≤ 0.25.

With VSYR, the enrichment ratio is ≤ 0.25.

In the case of PTNE, the enrichment ratio is ≤ 0.25.

Take FSIC: the enrichment ratio was ≤ 0.25.

Turning to PHTQ, the enrichment ratio is ≤ 0.25.

Take QGAL: the enrichment ratio worked out at 15.6.

With FFAL, the enrichment ratio is ≤ 0.25.

For the variant QAAL, the enrichment ratio was determined as 3.3.

With LMWN, the enrichment ratio is ≤ 0.25.

As to HINH, the enrichment ratio was ≤ 0.25.

Consider KPLN, for which the enrichment ratio was ≤ 0.25.

With TSLT, the enrichment ratio was found to be 13.3.

Take TSLA: the enrichment ratio is 16.6.

With TSLS, the enrichment ratio was 15.9.

In the case of KSLA, the enrichment ratio is ≤ 0.25.

Turning to KSLS, the enrichment ratio was ≤ 0.25.

In the case of FSLS, the enrichment ratio is 9.54.

In the case of KSLT, the enrichment ratio was ≤ 0.25.

Regarding TSLN, the enrichment ratio worked out at 16.9.

As for NSLN, the enrichment ratio was ≤ 0.25.

Turning to KSLN, the enrichment ratio is ≤ 0.25.

With FSLT, the enrichment ratio stood at 7.83.

With TSWI, the enrichment ratio amounted to 3.63.

Take YNRN: the enrichment ratio is ≤ 0.25.

Take VLSY: the enrichment ratio turned out to be 0.334.

DDLI: the enrichment ratio was ≤ 0.25.

For ARIV, the enrichment ratio is ≤ 0.25.

For the variant HMEL, the enrichment ratio was ≤ 0.25.

As to PRTC, the enrichment ratio is ≤ 0.25.

In the case of INYQ, the enrichment ratio is ≤ 0.25.

As to ICWY, the enrichment ratio was ≤ 0.25.

With RSTG, the enrichment ratio was ≤ 0.25.

For YLPW, the enrichment ratio is ≤ 0.25.

As to WEVD, the enrichment ratio is ≤ 0.25.

As to ANLP, the enrichment ratio is ≤ 0.25.

For GNLF, the enrichment ratio stood at 6.83.

On to TPLF, for which the enrichment ratio is ≤ 0.25.

Take GSLM: the enrichment ratio came out at 20.9.

With GSFM, the enrichment ratio was ≤ 0.25.

GSGM: the enrichment ratio turned out to be 8.45.

In the case of GSLF, the enrichment ratio stood at 11.4.

In the case of KGAD, the enrichment ratio was ≤ 0.25.

In the case of MQRI, the enrichment ratio was ≤ 0.25.

As for EYAR, the enrichment ratio was ≤ 0.25.

For the variant AEMG, the enrichment ratio was found to be 14.3.

On to AIYG, for which the enrichment ratio was determined as 0.334.

ADYG: the enrichment ratio is ≤ 0.25.

With AEMF, the enrichment ratio is ≤ 0.25.

With AEYG, the enrichment ratio was 36.3.

Regarding AEMS, the enrichment ratio was determined as 31.

In the case of AEGG, the enrichment ratio is ≤ 0.25.

Regarding AEHG, the enrichment ratio was ≤ 0.25.

Turning to AEEG, the enrichment ratio is ≤ 0.25.

With AEMT, the enrichment ratio is 5.41.

On to AEIG, for which the enrichment ratio amounted to 21.9.

Turning to QPAL, the enrichment ratio is ≤ 0.25.

As for QTTM, the enrichment ratio is ≤ 0.25.

As to SAVI, the enrichment ratio was 3.04.

Take NWIW: the enrichment ratio is ≤ 0.25.

For the variant RGNN, the enrichment ratio was ≤ 0.25.

For the variant GTDL, the enrichment ratio is ≤ 0.25.

Turning to AEGA, the enrichment ratio is 11.

As for AEMA, the enrichment ratio was 25.6.

Take AGMA: the enrichment ratio was found to be 5.7.

For the variant IMTE, the enrichment ratio is ≤ 0.25.

Consider PMNV, for which the enrichment ratio was ≤ 0.25.

For the variant YHPY, the enrichment ratio is ≤ 0.25.

Regarding TNGH, the enrichment ratio came to 7.13.

On to TASK, for which the enrichment ratio came out at 0.795.

Regarding KASS, the enrichment ratio came to 1.62.

Turning to TATC, the enrichment ratio is 7.1.

TASI: the enrichment ratio stood at 12.5.

Regarding TATS, the enrichment ratio amounted to 19.8.

Turning to NASS, the enrichment ratio was ≤ 0.25.

As for NASI, the enrichment ratio is ≤ 0.25.

In the case of KASI, the enrichment ratio is ≤ 0.25.

In the case of TASS, the enrichment ratio came to 13.4.

As for QASI, the enrichment ratio was 12.8.

For TATH, the enrichment ratio stood at 3.27.

For QRSI, the enrichment ratio is ≤ 0.25.

Turning to MVMH, the enrichment ratio is ≤ 0.25.

Consider DHNH, for which the enrichment ratio was ≤ 0.25.

Turning to KASC, the enrichment ratio was ≤ 0.25.

Regarding NASC, the enrichment ratio is ≤ 0.25.

Turning to TASC, the enrichment ratio is 12.7.

As to NATG, the enrichment ratio is ≤ 0.25.

Turning to KATG, the enrichment ratio was ≤ 0.25.

Regarding TATG, the enrichment ratio stood at 18.

For FSNY, the enrichment ratio was ≤ 0.25.

Regarding TWVT, the enrichment ratio was ≤ 0.25.

Regarding QCCG, the enrichment ratio was ≤ 0.25.

On to GQIG, for which the enrichment ratio is 23.8.

For GCCG, the enrichment ratio worked out at 18.1.

Regarding GTIG, the enrichment ratio stood at 1.96.

As to GQIV, the enrichment ratio came to 0.651.

Regarding GNIG, the enrichment ratio amounted to 1.98.

For the variant GCVG, the enrichment ratio was ≤ 0.25.

GCCI: the enrichment ratio amounted to 5.84.

For the variant GCIG, the enrichment ratio came out at 12.8.

As to GCGG, the enrichment ratio is ≤ 0.25.

GCMG: the enrichment ratio stood at 16.9.

As to GYIG, the enrichment ratio is ≤ 0.25.

For LGAY, the enrichment ratio was ≤ 0.25.

As to SVEV, the enrichment ratio was ≤ 0.25.

In the case of YSQV, the enrichment ratio was ≤ 0.25.

For the variant KMDL, the enrichment ratio was ≤ 0.25.

On to NRSD, for which the enrichment ratio was ≤ 0.25.

Regarding TNRT, the enrichment ratio was ≤ 0.25.

As to FPTD, the enrichment ratio was ≤ 0.25.

In the case of IEAY, the enrichment ratio is ≤ 0.25.

Consider MKTL, for which the enrichment ratio is ≤ 0.25.

Consider HKTL, for which the enrichment ratio was ≤ 0.25.

Consider AITL, for which the enrichment ratio turned out to be 24.3.

Regarding AETL, the enrichment ratio is 15.1.

Take AMTL: the enrichment ratio stood at 4.39.

Take AVTL: the enrichment ratio is 12.5.

Turning to AHTL, the enrichment ratio was 6.56.

With AVWL, the enrichment ratio is ≤ 0.25.

As to TKTL, the enrichment ratio came out at 16.

As to AVEL, the enrichment ratio was ≤ 0.25.

For the variant MHYL, the enrichment ratio is ≤ 0.25.

With ALHS, the enrichment ratio was ≤ 0.25.

Consider THYA, for which the enrichment ratio is ≤ 0.25.

On to TPED, for which the enrichment ratio is ≤ 0.25.

For WDQY, the enrichment ratio was ≤ 0.25.

With IFCF, the enrichment ratio is ≤ 0.25.

Take KLTL: the enrichment ratio was ≤ 0.25.

Take AKTL: the enrichment ratio was 12.5.

On to VRTL, for which the enrichment ratio is ≤ 0.25.

Take KKTL: the enrichment ratio is ≤ 0.25.

Turning to AWTL, the enrichment ratio is ≤ 0.25.

With ASEL, the enrichment ratio worked out at 3.67.

ASTL: the enrichment ratio is 20.2.

With LLTL, the enrichment ratio was ≤ 0.25.

Consider ANTL, for which the enrichment ratio was 12.9.

With ADTL, the enrichment ratio is ≤ 0.25.

Take ALTL: the enrichment ratio stood at 15.2.

Take LLVY: the enrichment ratio was ≤ 0.25.

For the variant YYRY, the enrichment ratio was ≤ 0.25.

RSKL: the enrichment ratio is ≤ 0.25.

Consider EIAA, for which the enrichment ratio is ≤ 0.25.

For SNVV, the enrichment ratio came to 7.87.

In the case of ACTL, the enrichment ratio worked out at 15.2.

For ACTK, the enrichment ratio stood at 4.69.

For AGAW, the enrichment ratio was ≤ 0.25.

For the variant PHQA, the enrichment ratio was ≤ 0.25.
